# Results taken from PubChem BioAssay (NCATS).
# Inconclusive results are not listed. Where a call stands in place of a potency, no number is given. Values without a mark were called inactive. Active and inactive are the calls of the source. The call rests on the fitted dose curve; in most records, active means well fitted curve in the direction sought with a large enough effect; inconclusive means small, poorly fitted or top-dose-only effect, or another doubt; inactive means no such curve, though single readings can be large; an effect the other way counts as inactive or inconclusive.
# What was measured:
# [1] = target: Rap guanine nucleotide exchange factor 3 (Homo sapiens) (UniProt O95398); experiment: Confirmatory qHTS for antagonist of cAMP-regulated guanine nucleotide exchange factor 3 (EPAC1) (AID 1645880); further: nearly all actives have a fitted effect of over 55% in size; further: potency means the concentration at half of the fitted maximal effect
# Sequence of Rap guanine nucleotide exchange factor 3 (Homo sapiens) (O95398 whole entry, looked up): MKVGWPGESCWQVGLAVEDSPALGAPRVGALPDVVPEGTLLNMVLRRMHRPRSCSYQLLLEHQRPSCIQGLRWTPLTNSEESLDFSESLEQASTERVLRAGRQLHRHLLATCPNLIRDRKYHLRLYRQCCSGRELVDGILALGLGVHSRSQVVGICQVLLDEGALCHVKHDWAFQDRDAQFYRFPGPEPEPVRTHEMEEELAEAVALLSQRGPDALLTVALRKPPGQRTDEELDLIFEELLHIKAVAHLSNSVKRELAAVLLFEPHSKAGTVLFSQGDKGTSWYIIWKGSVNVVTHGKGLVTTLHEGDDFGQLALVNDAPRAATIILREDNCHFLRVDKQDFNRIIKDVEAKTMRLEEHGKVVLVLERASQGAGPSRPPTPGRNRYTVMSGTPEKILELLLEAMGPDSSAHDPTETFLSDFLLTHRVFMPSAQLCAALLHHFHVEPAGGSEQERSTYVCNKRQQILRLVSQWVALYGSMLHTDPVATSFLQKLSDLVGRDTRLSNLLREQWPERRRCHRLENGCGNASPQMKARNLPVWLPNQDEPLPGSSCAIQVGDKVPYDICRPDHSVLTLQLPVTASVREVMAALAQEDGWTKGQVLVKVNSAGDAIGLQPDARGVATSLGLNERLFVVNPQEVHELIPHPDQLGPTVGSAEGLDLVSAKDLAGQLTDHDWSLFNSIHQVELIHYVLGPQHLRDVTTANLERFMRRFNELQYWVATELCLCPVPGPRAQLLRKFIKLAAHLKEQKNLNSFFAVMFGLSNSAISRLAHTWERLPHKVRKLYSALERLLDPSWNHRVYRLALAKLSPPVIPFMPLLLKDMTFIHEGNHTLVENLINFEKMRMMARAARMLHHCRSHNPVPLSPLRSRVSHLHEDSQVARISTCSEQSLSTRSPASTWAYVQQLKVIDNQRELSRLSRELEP
# Outline: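 Released BODIPY-GDP fluoresces less than Rap1-bound BODIPY-GDP; the signal is followed at 480/540 nm at 5-min intervals over 30 min, after 5 min at room temperature. Reactions contain 100 nM EPAC1, 250 nM RAP1B-BODIPY-GDP and 50 uM GDP; results are normalized to ATA and DMSO.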
# [2] = target: Rap guanine nucleotide exchange factor 3 (Homo sapiens) (UniProt O95398); experiment: Confirmatory qHTS for agonist of cAMP-regulated guanine nucleotide exchange factor 3 (EPAC1) (AID 1645881); further: nearly all actives have a fitted effect of over 75% in size; further: potency means the concentration at half of the fitted maximal effect;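 on activation: EPAC1 catalysed release of BODIPY-GDP from Rap1B seen as fluorescence loss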
# [3] = target: Rap guanine nucleotide exchange factor 4 (Homo sapiens) (UniProt Q8WZA2); experiment: Confirmatory qHTS for agonist of cAMP-regulated guanine nucleotide exchange factor 4 (EPAC2) (AID 1645884);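 further: nucleotide exchange releases bodipy-GDP from Rap1 and this lowers its fluorescence; nearly all actives have a fitted effect of over 65% in size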; further: potency means the concentration at half of the fitted maximal effect
# Sequence of Rap guanine nucleotide exchange factor 4 (Homo sapiens) (Q8WZA2 whole entry, looked up): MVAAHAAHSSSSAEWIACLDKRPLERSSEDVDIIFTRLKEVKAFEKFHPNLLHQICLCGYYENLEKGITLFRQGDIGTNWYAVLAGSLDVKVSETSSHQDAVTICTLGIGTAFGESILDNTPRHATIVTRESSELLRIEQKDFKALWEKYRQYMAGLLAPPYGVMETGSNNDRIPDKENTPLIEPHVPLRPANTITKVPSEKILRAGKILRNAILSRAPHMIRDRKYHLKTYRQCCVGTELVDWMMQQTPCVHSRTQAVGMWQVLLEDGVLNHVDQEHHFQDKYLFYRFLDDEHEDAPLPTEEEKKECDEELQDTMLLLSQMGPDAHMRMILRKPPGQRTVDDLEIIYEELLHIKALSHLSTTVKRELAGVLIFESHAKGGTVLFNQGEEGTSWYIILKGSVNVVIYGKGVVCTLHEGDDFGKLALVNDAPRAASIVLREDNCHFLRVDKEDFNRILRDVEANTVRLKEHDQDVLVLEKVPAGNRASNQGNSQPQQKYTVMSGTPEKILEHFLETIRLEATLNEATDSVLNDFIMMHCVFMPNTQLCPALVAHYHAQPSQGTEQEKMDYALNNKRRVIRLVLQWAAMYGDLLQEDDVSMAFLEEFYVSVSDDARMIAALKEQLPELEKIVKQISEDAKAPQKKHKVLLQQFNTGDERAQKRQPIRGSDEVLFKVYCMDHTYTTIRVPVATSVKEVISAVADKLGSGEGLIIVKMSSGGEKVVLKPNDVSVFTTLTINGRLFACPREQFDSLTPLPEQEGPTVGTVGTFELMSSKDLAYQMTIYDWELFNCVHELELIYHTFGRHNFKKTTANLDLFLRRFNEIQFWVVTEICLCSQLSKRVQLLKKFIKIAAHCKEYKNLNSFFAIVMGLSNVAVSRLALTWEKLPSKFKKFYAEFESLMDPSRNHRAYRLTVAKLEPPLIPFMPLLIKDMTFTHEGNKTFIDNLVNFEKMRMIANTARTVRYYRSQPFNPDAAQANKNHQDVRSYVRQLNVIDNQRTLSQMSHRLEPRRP
# [4] = target: Rap guanine nucleotide exchange factor 4 (Homo sapiens) (UniProt Q8WZA2); experiment: Confirmatory qHTS for antagonist of cAMP-regulated guanine nucleotide exchange factor 4 (EPAC2) (AID 1645885); further: nearly all actives have a fitted effect of over 25% in size; further: potency means the concentration at half of the fitted maximal effect
# [5] = target: Rap guanine nucleotide exchange factor 3 (Homo sapiens) (UniProt O95398); experiment: Counterscreen qHTS for antagonist of cAMP-regulated guanine nucleotide exchange factor 3 (EPAC1) (AID 1645888)
# Outline: (§1)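 Measured: fluorescence of BODIPY-GDP bound to Rap1B, which falls as exchange proceeds. Conditions include 50 uM competing GDP, 5 and 30 min reads, and a later cAMP challenge for antagonist detection.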
# [6] = target: Rap guanine nucleotide exchange factor 3 (Homo sapiens) (UniProt O95398); experiment: Counterscreen qHTS for agonist of cAMP-regulated guanine nucleotide exchange factor 3 (EPAC1) (AID 1645889); further: nearly all actives have a fitted effect of over 40% in size; further: potency means the concentration at half of the fitted maximal effect
# Outline: as §1
SMILES,Potency [1],Potency [2],Potency [3],Potency [4],Potency [5],activation [6],Potency [6],activation [3],"activity change, negative = inhibition [5]",outcome [4]
CCC(=O)N1CCc2cc(OC)c(OC)cc2C1COc1ccccc1OC (configuration not stated),inactive,inactive,inactive,inactive,inactive,4.46% [at 30.8 µM],–,–,–,–
CCOC(=O)C1CCCN(c2c(NCCN3CCCCC3C)c(=O)c2=O)C1 (configuration not stated),inactive,inactive,inactive,inactive,inactive,–,inactive,–,–,–
COc1ccc(C2=CC(=O)C[C@H](COCc3ccccc3)N(C(=O)OC(C)(C)C)O2)cc1,inactive,inactive,inactive,inactive,inactive,–,inactive,–,–,–
Cc1c(OC(C)C(=O)NC(Cc2c[nH]c3ccc(O)cc23)C(=O)O)ccc2c1oc(=O)c1ccccc12 (configuration not stated),13.5 µM (active),inactive,inactive,inactive,inactive,–,inactive,–,–,–
CC1=CC=CC2=NC(=O)CC(C)(C(=O)N(CC(=O)NC(C)C)C3CCCC3)N12 (configuration not stated),inactive,inactive,–,inactive,–,26.5% [at 30.8 µM],–,"3.39% [at 17.1 µM, percent relative to cAMP agonist control]",-13.5% [at 30.8 µM],–
CC(Oc1ccccc1)C(=O)Nc1nnc(S(=O)(=O)N2CCCCC2)s1 (configuration not stated),inactive,inactive,inactive,inactive,inactive,–,inactive,–,–,–
CCc1ccccc1N(CC(=O)NCCc1ccccc1)C(=O)CCC(=O)Nc1ccccn1,inactive,inactive,inactive,inactive,inactive,–,inactive,–,–,–
Cc1c(CCC(=O)O)c(=O)oc2cc(OCc3ccc(Br)cc3)ccc12,inactive,inactive,inactive,inactive,inactive,–,inactive,–,–,–
CN(CC(=O)Nc1cccc(F)c1)C(=O)CN1c2cccc3cccc(c23)S1(=O)=O,75.7 µM (active),inactive,inactive,inactive,inactive,–,inactive,–,–,–
COc1ccc(OC)c(/C=C2\SC(=S)N(NS(=O)(=O)c3ccccc3)C2=O)c1,23.9 µM (active),inactive,inactive,33.8 µM (active),inactive,–,inactive,–,–,–
C#CCOc1ccc(/C=C2/C(=O)N(c3cccc(C(=O)O)c3)N=C2C)cc1OC,inactive,inactive,–,inactive,–,10.5% [at 30.8 µM],–,"5.95% [at 17.1 µM, percent relative to cAMP agonist control]",6.78% [at 30.8 µM],–
S=C(Nc1cccc2ccccc12)NC1CCCCC1,inactive,inactive,–,inactive,–,5.1% [at 30.8 µM],–,"0.103% [at 17.1 µM, percent relative to cAMP agonist control]",5.07% [at 30.8 µM],–
COc1cc(/C=C2\SC(=S)N(NS(=O)(=O)c3ccccc3)C2=O)ccc1O,inactive,inactive,inactive,inactive,inactive,–,inactive,–,–,–
C/C=C/C(=O)N1c2ccc(C)cc2C(C)=CC1(C)C,inactive,inactive,inactive,inactive,inactive,–,inactive,–,–,–
O=C(O)c1ccccc1NS(=O)(=O)c1ccc(N/N=C/c2ccc(O)c(O)c2)c([N+](=O)[O-])c1,8.91 µM (active),inactive,–,inactive,–,24.6% [at 30.8 µM],–,"-3.03% [at 17.1 µM, percent relative to cAMP agonist control]",-1.88% [at 30.8 µM],–
c1ccc(OCCCn2ccnc2)cc1,inactive,inactive,inactive,inactive,inactive,–,inactive,–,–,–
COc1cc(/C=N/NC(=O)c2ccc3c(c2)OCCO3)cc(Br)c1O,42.6 µM (active),inactive,inactive,inactive,inactive,–,inactive,–,–,–
Cc1onc(-c2c(F)cccc2Cl)c1C(=O)Oc1ccccc1,inactive,inactive,–,inactive,–,7.91% [at 30.8 µM],–,"1.99% [at 17.1 µM, percent relative to cAMP agonist control]",-3.3% [at 30.8 µM],–
Oc1ccc(NCc2cccs2)cc1,inactive,inactive,–,inactive,–,21.5% [at 30.8 µM],–,"14.6% [at 17.1 µM, percent relative to cAMP agonist control]",0.945% [at 30.8 µM],–
CS/C(N)=N/N=C/c1c(O)ccc2ccccc12,21.3 µM (active),inactive,inactive,inactive,inactive,–,inactive,–,–,–
CN1CCN(C(c2ccccc2Cl)c2sc3nc(-c4ccco4)nn3c2O)CC1 (configuration not stated),inactive,inactive,inactive,–,inactive,–,inactive,–,–,inactive [at 12.7 µM]

SMILES,Potency [1],Potency [2],Potency [3],Potency [4],Potency [5],activation [6],Potency [6],activation [3],"activity change, negative = inhibition [5]",outcome [4]
CCOc1cc(C2C3=C(CC(C)(C)CC3=O)N(CCOC)C3=C2C(=O)CC(C)(C)C3)ccc1O,inactive,inactive,inactive,inactive,inactive,–,inactive,–,–,–
Cc1ccc(-c2csc(NC(=O)/C=C/c3ccco3)c2C(=O)O)cc1,25.1 µM (active),inactive,–,inactive,–,18.5% [at 30.8 µM],–,"5.44% [at 17.1 µM, percent relative to cAMP agonist control]",-12.5% [at 30.8 µM],–
Cc1[nH]c2ccccc2c1C(=O)C(C)OC(=O)c1ccc(Cl)nc1 (configuration not stated),inactive,inactive,–,inactive,–,19.4% [at 30.8 µM],–,"9.38% [at 17.1 µM, percent relative to cAMP agonist control]",-3.94% [at 30.8 µM],–
Nc1c(C(=O)c2ccccc2)sc2nsc(SCCN3CCCC3)c12,inactive,100 µM (active),100 µM (active),84.9 µM (active),inactive,–,39.8 µM (active),–,–,–
CCc1nc2c(OCc3ccc(OC(F)F)cc3)cccn2c1N(C)C(=O)c1ccc(OC)cc1,inactive,inactive,inactive,inactive,inactive,–,inactive,–,–,–
COc1ccc(CCNC(=O)CSc2nc(N)c(C#N)c(-c3cccs3)c2C#N)cc1OC,inactive,inactive,–,inactive,–,20.5% [at 30.8 µM],–,"3.67% [at 17.1 µM, percent relative to cAMP agonist control]",-17% [at 30.8 µM],–
COc1ccc(-c2oc3cccnc3c2C#CCO)cc1,inactive,inactive,inactive,inactive,inactive,–,inactive,–,–,–
CC(=O)Nc1ccc(Nc2nc3ccccc3nc2NS(=O)(=O)c2ccc(Cl)c([N+](=O)[O-])c2)cc1,50.1 µM (active),inactive,–,inactive,–,21.8% [at 30.8 µM],–,"-3.97% [at 17.1 µM, percent relative to cAMP agonist control]",-36.3% [at 30.8 µM],–
CC[C@@]1(c2ccccc2OC)ON(c2ccccc2C(F)(F)F)C1=O,inactive,inactive,inactive,inactive,inactive,–,inactive,–,–,–
CCN(CC)c1ccc2cc(-c3nnc(-c4ccccc4)o3)c(=O)oc2c1,inactive,15.8 µM (active),15.8 µM (active),4.26 µM (active),inactive,–,15.8 µM (active),–,–,–
O=C(Nc1cc(C(=O)Nc2ccccc2C(=O)O)cc(C(=O)Nc2ccccc2C(=O)O)c1)c1ccccc1,2.24 µM (active),inactive,–,inactive,–,19.7% [at 30.8 µM],–,"5.98% [at 17.1 µM, percent relative to cAMP agonist control]",11.5% [at 30.8 µM],–
COc1ccc(S(=O)(=O)N2CCCC2)cc1C(C)C,inactive,inactive,–,inactive,–,2.24% [at 30.8 µM],–,"-3.36% [at 17.1 µM, percent relative to cAMP agonist control]",-3.04% [at 30.8 µM],–
CCn1c(CNC(=O)COC)nc2ccccc21,inactive,inactive,–,inactive,–,4.54% [at 30.8 µM],–,"3.77% [at 17.1 µM, percent relative to cAMP agonist control]",-4.31% [at 30.8 µM],–
CCOC(=O)C1=NNC2(CC(=O)N(c3cc(C)cc(C)c3)C2=O)C1 (configuration not stated),inactive,inactive,inactive,inactive,inactive,–,inactive,–,–,–
CCc1nnc(NC(=O)c2cc(-c3ccco3)nc3ccccc23)s1,21.3 µM (active),inactive,inactive,inactive,inactive,–,inactive,–,–,–
CC(/C=C1\SC(=S)N(NS(=O)(=O)c2ccccc2)C1=O)=C\c1ccccc1,22.4 µM (active),inactive,–,inactive,–,7.68% [at 30.8 µM],–,"7.93% [at 17.1 µM, percent relative to cAMP agonist control]",-10.4% [at 30.8 µM],–
CCOC(=O)N1CCN(C(=O)c2cc(S(=O)(=O)N3CCc4ccccc43)ccc2OC)CC1,inactive,inactive,inactive,inactive,inactive,–,inactive,–,–,–
Cc1nc(N(C)Cc2ccccc2)c2c(C)c(C)sc2n1,inactive,inactive,–,inactive,–,11.8% [at 30.8 µM],–,"3.14% [at 17.1 µM, percent relative to cAMP agonist control]",-24.2% [at 30.8 µM],–
C/C(=N\NC(=O)c1cc(-c2cccc([N+](=O)[O-])c2)n[nH]1)c1ccccc1O,26.9 µM (active),inactive,inactive,inactive,inactive,–,inactive,–,–,–
CC(C)CNc1cc(Cl)c(S(=O)(=O)NCC(C)C)cc1C(=O)O,inactive,inactive,–,inactive,–,-0.574% [at 30.8 µM],–,"1.7% [at 17.1 µM, percent relative to cAMP agonist control]",8.12% [at 30.8 µM],–
C[C@@H](NC(=O)C1(c2ccccc2)CCN(C(=O)OC(C)(C)C)CC1)C(=O)N[C@@H](C(=O)O)c1ccccc1,42.6 µM (active),inactive,inactive,42.6 µM (active),inactive,–,inactive,–,–,–
